Laboratory results from article PMC5540273 (PLoS ONE, 2017).

Tested on: AKT1
Conditions: concentration: 1 μM, replicates: in singlicate; n = 1
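Also: KINOMEscan kinase panel screen.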

Point of comparison: `Cn1cc(-c2ccc3c(c2)CCN3C(=O)Cc2ccccc2Cl)c2c(N)ncnc21` [GSK2608885], “%Inh” value 0%. Against it:
- N#Cc1ccc(-c2cc(-c3c[nH]nc3-c3ccccn3)ccn2)cc1 [GW693028] — the same, 0%
- O=C(Nc1n[nH]c2cc(-c3cccc(F)c3)ccc12)C1CC1 [SB-735464] — the same, 0%
- COc1cc2c(cc1OC[C@@H](O)CO)ncc1c3ccc(C#N)cc3[nH]c21 — the same, 0%
- CCCCCc1nc2c(N)ncnc2n1CCCCC [SKF-97255] — the same, 0%
- Cc1cccc(Cn2ccn3c(=O)cc(N4CCOCC4)nc23)c1 [GSK2297542] — the same, 0%
- CCn1cnc2c(N)ncnc21 [GW345098] — the same, 0%
- Cn1ccc2ncnc(Oc3ccc(NC(=O)Nc4ccncc4)c(Cl)c3)c21 — higher, 9%
- Cl.Nc1ncnc2occ(-c3ccc(NC(=O)Nc4cc(C(F)(F)F)ccc4F)cc3)c12 [SB-707548] — the same, 0%
- Cc1ccc(C(=O)NCC(N)=O)cc1-n1c(C)cc(OCc2ccc(F)cc2F)c(Br)c1=O — higher, 29%
- NCC(NC(=O)c1cc(-c2cn[nH]c2)c(-c2ccnc3[nH]ccc23)s1)c1ccccc1.O=C(O)C(F)(F)F.O=C(O)C(F)(F)F (stereo not shown) [GSK1325775] — higher, 66%
- CN(C(=O)c1ccc(-c2cc(-c3c[nH]nc3-c3ccccn3)ccn2)cc1)C1CCOCC1 [GW810083] — the same, 0%
- Cc1nnc(-c2ccc(C)c(-c3ccc(C(=O)Nc4ccc(NS(C)(=O)=O)cc4)cc3)c2)o1 [GW702865] — the same, 0%
